Experimental data taken from PubChem BioAssay (NCATS).
Records with an inconclusive call do not appear. The source made the active and inactive calls. Unless noted, calls follow the shape of the dose curve; as a rule, active = well fitted curve in either direction with a large enough effect (not every such curve was filed as active); inconclusive = small, poorly fitted or top-dose-only effect, or another doubt; inactive = flat fitted curve, though single readings scatter.

Key:
[1] = target: Lysosomal acid glucosylceramidase (Homo sapiens) (UniProt P04062); experiment: Glucocerebrosidase-p2 (AID 348; in the data active = potency below about 10 µM; also: potency is read from the fitted curve at half-maximal effect); details: purified GBA, blue fluorogenic substrate, 40 min
Procedure, shortened: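 Compounds titrated from 0.6 nM upwards against 0.2 nM enzyme in pH 5.9 citric acid/KH2PO4, taurocholate, tween-20; blue fluorogenic substrate 80 uM, 40 min room temperature, stopped and read Ex 365/Em 440 for AC50.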

[2] = AP1 Signaling Pathway (AID 357); details: ME-180 AP-1-bla reporter, EGF-induced, beta-lactamase ratio, 5 h; at 7.69 µM (top of the series) unless noted; also: % is scaled to controls: 0 for no effect and ±100 for the full control effect
Procedure, shortened: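 ME-180 cells with beta-lactamase reporter under AP-1 response element, stimulated with EC50 EGF; compounds tested in titration series, 5 h at 37 °C. CCF4 substrate added 2.5 h at room temperature; 460/530 nm emission ratio gave %activity and AC50.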

[3] = Stat Signaling Pathway (AID 446); details: ME-180 SIE beta-lactamase reporter, IL-6 stimulated, 5 h; at 7.69 µM (top of the series) unless noted;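 also: ME-180 cervical cancer cells given 40 pM IL-6 alongside compound; SIE-controlled beta-lactamase reporter measured as 460/530 nm FRET emission ratio; % is scaled to controls: 0 for no effect and ±100 for the full control effect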
Procedure, shortened: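 ME-180 SIE-bla cells; overnight plating; cpd + IL-6 40 pM, 5 h, 37 C; LiveBLAzer 2.5 h RT; 460/530 nm emission ratio. Normalized to 300 pM IL-6 and 125 nM JAK inhibitor controls.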

[4] = target: Glucocorticoid receptor (Homo sapiens) (UniProt P04150); experiment: GR-GFP Redistribution (AID 450;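 active = compounds whose dose series gives a full or clear partial fitted curve of increased nuclear translocation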; also: potency is read from the fitted curve at half-maximal effect); details: U2OS GR-GFP nuclear translocation, laser cytometry, 2 h
[5] = target: Glucocorticoid receptor (Homo sapiens) (UniProt P04150); experiment: GR-EFC Redistribution (AID 451; calls by dose curve; also: potency is read from the fitted curve at half-maximal effect); details: CHO-K1 GR-EFC translocation, beta-gal luminescence, 2 h
Procedure, shortened: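 CHO-K1 cells expressing nuclear EA and GR-ED fragments of b-gal; compounds titrated up to 46 uM final, 2 h at 37 C. GR nuclear translocation read as complemented b-gal luminescence after 1 h RT detection.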

[6] = target: Mitogen-activated protein kinase 10 (Mus musculus) (UniProt Q61831); experiment: JNK3 AlphaScreen Assay (AID 530); details: JNK3 lysate, c-Jun phosphorylation; series mostly up to 57.1 µM;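 also: kinase came from lysate of stimulated human HepG2 cells; signal reports phosphorylation of biotinylated GST-cJun 1-79 at Ser73 with 10 µM ATP; % is scaled to controls: 0 for no effect and ±100 for the full control effect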
Procedure, shortened: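 Pre-activated (IL-1β/TNFα) JNK3 in HepG2 lysates phosphorylates biotin-GST-cJun(1-79), 10 uM ATP; anti-phospho-cJun(Ser73) AlphaScreen read at room temperature, pH 7.6 Tris buffer. Compounds pre-incubated 15 min as titrations.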

[7] = target: 3',5'-cyclic-AMP phosphodiesterase 4B (Homo sapiens) (UniProt Q07343); experiment: qHTS Assay for Inhibitors of PDE-IV (AID 607; active = well fitted activation curve with a large enough effect in the main read-out, with a control signal flat, not every such curve was filed as active; also: % of control where 0% means no effect); details: HEK293 ACTOne CNG channel cells, membrane potential fluorescence; series mostly up to 22.9 µM
Procedure, shortened: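 ACTOne HEK293 cells carry a modified cAMP-gated CNG channel and express endogenous PDE4; plated 1000 cells/well, compounds up to 22.9 uM final. Membrane-potential dye fluorescence (ex 535/em 590) was read; parental cells received 10 uM forskolin + 100 uM RO 20-1724.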

[8] = target: Cytochrome P450 2D6 (Homo sapiens) (UniProt P10635); experiment: qHTS Assay for Inhibitors and Substrates of Cytochrome P450 2D6 (AID 891; active = well fitted curve in the direction sought with a large enough effect; an effect the other way counts as inactive or inconclusive; also: potency is read from the fitted curve at half-maximal effect; nearly all actives have a fitted effect of over 60% in size); details: recombinant CYP2D6, luciferin-ME EGE luminescence; series mostly up to 57.1 µM
Procedure, shortened: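 Human CYP2D6 (5 nM) with 30 uM Luciferin-ME EGE (at Km) in 100 mM KPO4, compound preincubated 10 min, then NADPH regeneration system for 60 min at room temperature. Luciferin read by luminescence; normalized to 1.43 uM quinidine.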

[9] = Confirmation and Secondary Assay for Modulators of Hemoglobin Beta Chain Splicing at IVS2 654 locus (AID 910; active = well fitted curve in the direction sought with a large enough effect; an effect the other way counts as inactive or inconclusive;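 also: HeLa cells stably carrying EGFP split by mutant beta-globin IVS2-654 intron; % of control where 0% means no effect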); details: HeLa EGFP-654 splicing reporter, GFP fluorescence, 48 h; series mostly up to 38.3 µM
Procedure, shortened: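 HeLa cells stably expressing EGFP interrupted by β-globin IVS2-654 intron, seeded overnight in Opti-MEM/2% FCS, then treated 2 days at 37 °C. Restored splicing read as total peak GFP intensity per well by laser scanning cytometry (488 nm excitation, 500–520 nm emission); 500 nM antisense PNA as control.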

[10] = qHTS Assay for Identification of Small Molecule Agonists for Hypoxia Response Element Signaling Pathway (AID 914; active = well fitted activation curve with a large enough effect in the signal ratio, with a control signal flat, not every such curve was filed as active; the % refers to the signal ratio; also: % of control where 0% means no effect); details: ME-180 (cervical carcinoma) HRE-bla reporter, beta-lactamase ratio, CoCl2, 17 h; activation: stronger effect = higher value
Procedure, shortened: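 Read-out: CCF4 FRET ratio of 460nm to 530nm emission (excitation 405nm) after 2.5 hours at room temperature, taken from HRE-bla ME-180 cells that had been exposed to compound and EC50 CoCl2 for 17 hours.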

[11] = Confirmation and Secondary Assay for Modulators of Hemoglobin Beta Chain Splicing at IVS2 705 locus (AID 930; active = well fitted curve in the direction sought with a large enough effect; an effect the other way counts as inactive or inconclusive;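 also: HeLa cells stably expressing the EGFP-705 splicing reporter; GFP fluorescence per well restored by corrected splicing of the IVS2-705 intron in EGFP; % of control where 0% means no effect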); details: HeLa EGFP-705 splicing reporter, GFP fluorescence, 48 h; series mostly up to 38.3 µM
Procedure, shortened: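 HeLa EGFP-705 reporter; 500 cells/well, o/n 37C 5% CO2; cpd 2 d; 488 ex/500-520 em laser scan; total peak GFP intensity/well. Ref: 500 nM […] antisense PNA.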

[12] = qHTS Assay for Lipid Storage Modulators (AID 1519; calls by dose curve); details: Drosophila S3 cells, BODIPY lipid droplet/cell ratio, laser cytometry, cells loaded with oleic acid; for activity change, negative = inhibition: at 57.5 µM (top of the series)
Procedure, shortened: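 Cells seeded at 5,000 per well were treated with compounds over a concentration series and loaded with oleic acid (400 uM, as added). Lipid droplet fluorescence (488 nm excitation, 500-530 nm channel) was read by laser-scanning cytometry and normalized to 20 uM Triacsin C.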

[13] = target: Ubiquitin carboxyl-terminal hydrolase 1 (Homo sapiens) (UniProt O94782); experiment: Inhibitors of USP1/UAF1: Pilot qHTS (AID 504865; active = well fitted curve in the direction sought with a large enough effect; an effect the other way counts as inactive or inconclusive;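 also: rhodamine fluorescence freed from ubiquitin-rhodamine substrate followed over time; top concentration of the series differs between compounds; % is scaled to controls: 0 for no effect and ±100 for the full control effect; nearly all actives have a fitted effect of over 35% in size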); details: purified USP1/UAF1, Ub-rhodamine cleavage fluorescence; series mostly up to 54.9 µM
Procedure, shortened: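 Deubiquitinase activity followed as kinetic rhodamine fluorescence release from 150 nM Ub-Rho. 1 nM USP1/UAF1 with compound, after 15 min room-temperature preincubation, in HEPES pH 7.8 buffer containing TCEP, EDTA, BSA and Tween-20.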

[14] = Primary qHTS for small molecule stabilizers of the endoplasmic reticulum resident proteome: Secreted ER Calcium Modulated Protein (SERCaMP) assay (AID 1508630; active = well fitted curve in the direction sought with a large enough effect; an effect the other way counts as inactive or inconclusive; also: % is scaled to controls: 0 for no effect and ±100 for the full control effect); details: SH-SY5Y GLuc-SERCaMP (Gaussia luciferase released on ER calcium loss) secretion, thapsigargin, luminescence; series mostly up to 38.4 µM
Procedure, shortened: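 GLuc-SERCaMP-expressing SH-SY5Y cells, pretreated 16 h with compound, are challenged with thapsigargin to empty ER calcium stores; after 4 h, coelenterazine is added directly to the medium and luminescence is imaged.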

[15] = NFAT Signaling Pathway (AID 444); details: Jurkat NFAT-bla M1, carbachol, beta-lactamase ratio, 5 h; at 7.69 µM (top of the series) unless noted
Procedure, shortened: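 Jurkat cells with NFAT-driven β-lactamase reporter and co-expressed M1 receptor, stimulated with carbachol (final 1 uM, ~EC50), compound titration, 5 h at 37 °C. CCF4 loaded 1 h at RT; 460/530 nm ratio gave %activity and AC50.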

[16] = measured here: cell count channel max response
[17] = measured here: lipid channel max response

Sequence of Lysosomal acid glucosylceramidase (Homo sapiens) (P04062 whole entry, looked up): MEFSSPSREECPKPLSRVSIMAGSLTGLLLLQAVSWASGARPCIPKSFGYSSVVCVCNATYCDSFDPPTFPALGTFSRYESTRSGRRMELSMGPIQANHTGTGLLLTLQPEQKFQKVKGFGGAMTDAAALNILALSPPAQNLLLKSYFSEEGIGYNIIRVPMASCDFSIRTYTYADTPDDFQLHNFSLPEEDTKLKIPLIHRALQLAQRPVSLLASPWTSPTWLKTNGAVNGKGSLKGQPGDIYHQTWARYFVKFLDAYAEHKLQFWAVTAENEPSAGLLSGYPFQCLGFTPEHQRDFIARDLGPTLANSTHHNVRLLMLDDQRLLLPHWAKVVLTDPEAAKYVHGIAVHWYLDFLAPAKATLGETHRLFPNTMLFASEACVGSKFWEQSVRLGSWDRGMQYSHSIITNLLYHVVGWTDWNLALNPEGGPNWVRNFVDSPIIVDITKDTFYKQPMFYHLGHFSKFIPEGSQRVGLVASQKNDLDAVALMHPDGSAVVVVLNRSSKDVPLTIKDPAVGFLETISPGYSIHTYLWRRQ
Sequence of Glucocorticoid receptor (Homo sapiens) (P04150 whole entry, looked up, the tested form may be a part): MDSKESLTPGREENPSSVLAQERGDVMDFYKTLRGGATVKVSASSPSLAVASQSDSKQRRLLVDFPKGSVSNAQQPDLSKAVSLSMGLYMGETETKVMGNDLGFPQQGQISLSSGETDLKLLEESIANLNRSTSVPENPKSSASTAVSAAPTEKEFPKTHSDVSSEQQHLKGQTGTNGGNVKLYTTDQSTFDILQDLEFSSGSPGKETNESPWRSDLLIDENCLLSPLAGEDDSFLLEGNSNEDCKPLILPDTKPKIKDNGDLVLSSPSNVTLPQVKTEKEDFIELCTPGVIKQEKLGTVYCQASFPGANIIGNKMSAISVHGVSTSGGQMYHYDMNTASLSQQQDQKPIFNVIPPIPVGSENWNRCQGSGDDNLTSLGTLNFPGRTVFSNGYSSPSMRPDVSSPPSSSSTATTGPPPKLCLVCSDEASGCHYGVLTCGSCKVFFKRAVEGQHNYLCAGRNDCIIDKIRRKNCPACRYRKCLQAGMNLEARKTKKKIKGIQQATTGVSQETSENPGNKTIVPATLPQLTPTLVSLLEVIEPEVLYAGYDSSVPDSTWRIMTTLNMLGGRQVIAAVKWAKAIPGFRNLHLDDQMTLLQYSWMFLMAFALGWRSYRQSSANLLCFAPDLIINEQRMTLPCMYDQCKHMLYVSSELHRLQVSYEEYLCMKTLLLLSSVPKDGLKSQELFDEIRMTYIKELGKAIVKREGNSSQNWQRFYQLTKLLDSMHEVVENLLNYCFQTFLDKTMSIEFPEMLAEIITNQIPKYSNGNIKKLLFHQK
Sequence of 3',5'-cyclic-AMP phosphodiesterase 4B (Homo sapiens) (Q07343 whole entry, looked up): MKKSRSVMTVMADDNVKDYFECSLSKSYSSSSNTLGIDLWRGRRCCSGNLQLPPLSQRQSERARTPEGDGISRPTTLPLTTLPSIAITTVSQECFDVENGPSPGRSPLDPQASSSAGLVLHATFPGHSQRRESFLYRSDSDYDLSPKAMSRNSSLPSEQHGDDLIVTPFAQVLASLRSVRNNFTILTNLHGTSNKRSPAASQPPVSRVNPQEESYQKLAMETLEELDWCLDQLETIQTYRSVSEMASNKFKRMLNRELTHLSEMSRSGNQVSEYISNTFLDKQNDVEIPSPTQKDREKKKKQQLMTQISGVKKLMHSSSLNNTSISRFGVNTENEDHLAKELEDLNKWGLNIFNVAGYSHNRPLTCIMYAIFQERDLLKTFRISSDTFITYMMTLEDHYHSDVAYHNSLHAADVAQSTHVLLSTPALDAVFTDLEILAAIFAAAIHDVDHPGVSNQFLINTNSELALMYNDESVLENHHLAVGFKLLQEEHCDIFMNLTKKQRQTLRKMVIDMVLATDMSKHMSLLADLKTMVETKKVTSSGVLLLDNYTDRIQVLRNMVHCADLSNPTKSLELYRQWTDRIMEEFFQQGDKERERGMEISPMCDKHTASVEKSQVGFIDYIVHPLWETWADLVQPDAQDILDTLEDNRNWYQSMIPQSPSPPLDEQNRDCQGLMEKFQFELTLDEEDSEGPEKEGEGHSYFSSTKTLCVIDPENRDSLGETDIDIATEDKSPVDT
Sequence of Ubiquitin carboxyl-terminal hydrolase 1 (Homo sapiens) (O94782 whole entry, looked up): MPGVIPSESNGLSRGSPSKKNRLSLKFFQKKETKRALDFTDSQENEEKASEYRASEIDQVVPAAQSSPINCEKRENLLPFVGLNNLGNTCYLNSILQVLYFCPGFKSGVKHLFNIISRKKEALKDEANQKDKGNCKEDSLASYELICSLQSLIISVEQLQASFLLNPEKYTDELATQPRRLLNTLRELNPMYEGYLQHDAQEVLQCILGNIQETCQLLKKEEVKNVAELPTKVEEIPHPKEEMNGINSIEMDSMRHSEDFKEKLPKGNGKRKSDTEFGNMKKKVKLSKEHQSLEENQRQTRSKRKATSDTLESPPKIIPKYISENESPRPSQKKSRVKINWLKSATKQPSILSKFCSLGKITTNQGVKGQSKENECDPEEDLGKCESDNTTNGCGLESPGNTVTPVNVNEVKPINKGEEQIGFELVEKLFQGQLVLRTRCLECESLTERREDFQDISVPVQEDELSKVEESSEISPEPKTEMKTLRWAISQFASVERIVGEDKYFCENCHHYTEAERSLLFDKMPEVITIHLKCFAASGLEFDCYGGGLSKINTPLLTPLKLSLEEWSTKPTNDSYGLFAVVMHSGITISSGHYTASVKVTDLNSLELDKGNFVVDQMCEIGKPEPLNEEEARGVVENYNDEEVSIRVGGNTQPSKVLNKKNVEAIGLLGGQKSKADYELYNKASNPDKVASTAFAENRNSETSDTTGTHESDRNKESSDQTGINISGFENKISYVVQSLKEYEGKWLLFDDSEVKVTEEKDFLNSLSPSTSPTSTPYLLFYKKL
Sequence of Cytochrome P450 2D6 (Homo sapiens) (P10635 whole entry, looked up): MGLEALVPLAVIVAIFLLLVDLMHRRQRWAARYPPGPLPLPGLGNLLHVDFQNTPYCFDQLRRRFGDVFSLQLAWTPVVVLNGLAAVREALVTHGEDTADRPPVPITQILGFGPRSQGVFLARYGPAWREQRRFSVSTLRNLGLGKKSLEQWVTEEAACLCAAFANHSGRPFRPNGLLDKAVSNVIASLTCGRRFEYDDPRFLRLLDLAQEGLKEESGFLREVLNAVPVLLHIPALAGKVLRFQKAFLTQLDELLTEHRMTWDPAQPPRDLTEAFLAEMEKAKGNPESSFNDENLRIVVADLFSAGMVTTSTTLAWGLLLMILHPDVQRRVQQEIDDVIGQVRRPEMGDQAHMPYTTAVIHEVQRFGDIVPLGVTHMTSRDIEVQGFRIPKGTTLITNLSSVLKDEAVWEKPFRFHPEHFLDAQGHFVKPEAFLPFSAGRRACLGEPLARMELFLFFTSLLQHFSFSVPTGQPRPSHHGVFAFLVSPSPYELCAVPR

Structure (SMILES)	Potency [1]	activity change, negative = inhibition [2]	activity, negative = inhibition [3]	Potency [4]	Potency [5]	Potency [6]	Potency [7]	Potency [8]	Potency [9]	activation [10]	outcome [11]	activity change, negative = inhibition [12]	max response [12, 16] [%]	max response [12, 17] [%]	Potency [13]	outcome [14]	activity change, negative = inhibition [15]
CN(C)Cc1ccccc1-c1cc(N(C)C)ncn1	> 11.4 µM (inactive)	-1.87% (inactive)	7.42% (inactive)	> 46 µM (inactive)	> 46 µM (inactive)	inactive	inactive	1.26 µM (active)	inactive	5.79% (inactive)	inactive	5.84% (inactive)	8.47	12	inactive	inactive	
O=C(c1ccncc1)N1CCC2(CC1)CN(c1ccncc1)C2	> 11.4 µM (inactive)	6.26% (inactive)	1.34% (inactive)		> 46 µM (inactive)	inactive	inactive					1.59% (inactive)	-20.1	-17.6		inactive	
CC(=O)N1CCC2(CCCN(Cc3ccc(C#N)cc3)C2)CC1	> 11.4 µM (inactive)	1.53% (inactive)	6.73% (inactive)		> 46 µM (inactive)	inactive	inactive					4.86% (inactive)	10.3	18.3		inactive	
O=C(c1cc(C(F)(F)F)cc(C(F)(F)F)c1)N1CCC2(CCCN(c3ccccc3)C2)CC1	> 11.4 µM (inactive)	22.8% (inactive)	2.12% (inactive)		> 46 µM (inactive)	inactive	inactive					-18.4% (inactive)	1.58	-14.9		inactive	
COc1ccc(C(=O)N2CCC3(CC2)CN(c2ccc(-c4ccccc4)cc2)C3)cc1	> 11.4 µM (inactive)	-5.62% (inactive)			> 46 µM (inactive)	inactive	inactive					-3.67% (inactive)	9.2	7.61		inactive	-9.07% (inactive)
CC(C)CN1CC2(CCN(C(=O)c3csnn3)CC2)C1	> 11.4 µM (inactive)	-4.73% (inactive)	4.77% (inactive)		> 46 µM (inactive)	inactive	inactive					-0.802% (inactive)	-2.36	-0.0505		inactive	
O=C(c1cc(C(F)(F)F)cc(C(F)(F)F)c1)N1CCC2(CCCN(Cc3ccccc3)C2)CC1	> 11.4 µM (inactive)	15.8% (inactive)	-0.518% (inactive)		> 46 µM (inactive)	inactive	inactive					-0.673% (inactive)	4.9	5.21		inactive	
O=C(c1csnn1)N1CCC2(CCCN(c3ccncc3)C2)CC1	> 11.4 µM (inactive)	-17.6% (inactive)	-10.5% (inactive)		> 46 µM (inactive)	inactive	inactive					-0.384% (inactive)	0.465	-0.685		inactive	
CC(C)CN1CC2(CCN(C(=O)c3ccco3)CC2)C1	> 11.4 µM (inactive)	6.73% (inactive)	-3.41% (inactive)		> 46 µM (inactive)	inactive	inactive					-2.08% (inactive)	8.53	7.7		inactive	
COc1ccc(C(=O)N2CCC3(CCN(Cc4ccccc4)CC3)CC2)cc1	> 11.4 µM (inactive)	-0.685% (inactive)	0.0273% (inactive)		> 46 µM (inactive)	inactive	inactive					0.635% (inactive)	-0.0682	7.94		inactive	
COC(=O)N1CCC2(CCN(Cc3ccccc3)CC2)CC1	> 11.4 µM (inactive)	-5.32% (inactive)	-1.16% (inactive)		> 46 µM (inactive)	inactive	inactive					2.47% (inactive)	-0.656	4.63		inactive	
N#Cc1ccc(CN2CC3(CCN(C(=O)c4ccco4)CC3)C2)cc1	> 11.4 µM (inactive)	-7.09% (inactive)	4.26% (inactive)		> 46 µM (inactive)	inactive	inactive					4.77% (inactive)	18.6	23.7		inactive	
O=C(Nc1ccccc1)N1CC[C@@]2(CCCN(C(=O)c3csnn3)C2)C1	> 11.4 µM (inactive)	-13.6% (inactive)	0.432% (inactive)		> 46 µM (inactive)	inactive	inactive					6.56% (inactive)	-5.15	6.65		inactive	
O=C(c1cnccn1)N1CCC2(CCN(Cc3cc(C(F)(F)F)cc(C(F)(F)F)c3)CC2)CC1	> 11.4 µM (inactive)	6.25% (inactive)	-5.04% (inactive)		> 46 µM (inactive)	inactive	inactive					2.5% (inactive)	13.6	15.1		inactive	
CC(=O)N1CCC2(CC1)CN(C(=O)Nc1cccc(C#N)c1)C2	> 11.4 µM (inactive)	-2.26% (inactive)			> 46 µM (inactive)	inactive	inactive					2.51% (inactive)	-2.48	1.82		inactive	4.7% (inactive)
O=C(c1cc(C(F)(F)F)cc(C(F)(F)F)c1)N1CCC2(CCN(Cc3ccncc3)CC2)CC1	> 11.4 µM (inactive)	-22.8% (inactive)	6.58% (inactive)		> 46 µM (inactive)	inactive	inactive					3.65% (inactive)	7.35	10.5		inactive	
